# Source: PubChem BioAssay (National Center for Advancing Translational Sciences (NCATS))
# The list is not random: actives were taken first. Their share in the collection is about 19%.
# HT1080NT lethal: kills 2HG-producing HT-1080-NT fibrosarcoma cells | HT-1080-NT fibrosarcoma viability, CellTiter-Glo ATP luminescence, 48 h | Potency, µM (series often up to 46.1 µM), for inactives: at the top dose activity, negative = less viability, hits mostly cytotoxic | actives 1.6% (n = 360,000);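 further: NT is the 2HG producing partner of a matched IDH1 knockdown line; potency means the concentration at half of the fitted maximal effect; 0% = DMSO-treated cells and -100% = media-only wells without cells; nearly all actives have a fitted effect of over 55% in size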
#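 Viability by CellTiter-Glo luminescence after 48 h compound exposure at 37C of HT-1080-NT cells (750/well, RPMI, 5% FBS). % activity scaled between DMSO wells and medium-only wells, then curve-fitted and categorized by curve class.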
# IL-1B inflam inh: inhibitors of inflammasome signaling (IL-1 beta secretion) | AID 743279 | actives 4.7% (n = 360,000) | THP-1 LPS/ATP IL-1B secretion, AlphaLISA, 16 h; stronger effect = lower value | activity change, % at 57.5 µM; in the data active means activity change below about -50%; inconclusive means mostly about -30% to -49%
#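 THP-1 cells pretreated 1 hr with compounds (up to 57.5 uM final), then stimulated with LPS (250 ng/mL final) plus ATP (1.25 mM final); secreted IL-1B measured by AlphaLISA after 16 hr, decreased signal indicating inhibition.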
# TDP1 cell CPT: growth inhibition of DT40 Tdp1-/-;hTDP1 cells with camptothecin (screen for TDP1 inhibitors). actives 12% (n = 420,000). chicken DT40 Tdp1-/-;hTDP1 cells + 20 nM CPT, ATP luminescence, 48 h. Potency, µM (highest dose often 46.2 µM), for the others: at the highest dose activity change, negative = growth inhibition, usual class: inhibitors; further: potency means the concentration at half of the fitted maximal effect; nearly all actives have a fitted effect of over 55% in size
#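 Cell growth measured by CellTiter-Glo luminescence after a minimum 48 h, 37 C compound exposure with 20 nM CPT in Tdp1-knockout DT40 cells stably expressing hTDP1, seeded 400/well; qHTS titration format.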
# HT1080 IDH1KD tx: HT-1080 IDH1 knockdown cell toxicity (counter line); Potency, µM (top dose mostly 46.1 µM), inactives show at the top dose activity, negative = toxicity, most hits filed as cytotoxic; actives 2% (n = 360,000); HT-1080 IDH1 knockdown viability, ATP luminescence, 48 h; AID 686971;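 further: potency means the concentration at half of the fitted maximal effect; 0% = DMSO wells and -100% = cell-free medium wells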
#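 Using the IDH1-knockdown HT-1080 line run in the same batch and compound series as the NT line, viability after 48 h at 37 °C was determined by CellTiter-Glo luminescence and expressed as % activity.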
# TDP1 cell noCPT: qHTS for Inhibitors of human tyrosyl-DNA phosphodiesterase 1 (TDP1): qHTS in cells in absence of CPT; DT40 Tdp1-/- hTDP1 cells, no CPT, ATP luminescence, 48 h; Potency, µM (series often up to 46.2 µM), for inactives: at the top dose activity change, negative = growth inhibition, actives largely listed as inhibitors; actives 15% (n = 420,000); further: potency means the concentration at half of the fitted maximal effect; nearly all actives have a fitted effect of over 55% in size
#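 No-CPT arm: Tdp1-/-;hTDP1 DT40 cells (400/well) plus compounds, incubated ≥48 hr at 37 °C. Readout CellTiter-Glo luminescence.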
# Numbers without * were called inactive; ? = inconclusive; . = no result given; [ ] = dose if it differs, or a comment. Unless noted, the call rests on the fitted dose curve; in most records, active means well fitted curve in the direction sought with a large enough effect; inconclusive means small, poorly fitted or top-dose-only effect, or another doubt; inactive means no such curve, though single readings can be large; an effect the other way counts as inactive or inconclusive. Unless noted, on the % scale 0 is the no-effect control and ±100 the full control effect.
SMILES,HT1080NT lethal,IL-1B inflam inh,TDP1 cell CPT,HT1080 IDH1KD tx,TDP1 cell noCPT
C[C@H]1CN([C@@H](C)CO)C(=O)c2cccc(NC(=O)c3ccc(-c4nccs4)cc3)c2O[C@@H]1CN(C)C(=O)Nc1cccc2ccccc12,-8%,0,26µM*,-10%,15µM*
Cc1ccc(C(C)C)c(OCC#CCN2CCCC2)c1,-1%,0,-28%,0%,?
CCOc1cc2c(cc1OCC)-n1cccc1C(c1cc(OC)ccc1F)NC2 (centres undefined),-16%,-2,18µM*,-12%,16µM*
FC(F)(F)c1ccc(CSc2ccccn2)cc1,?,-61*,-3%,11%,-26%
C[C@]12CCC3C(CC[C@H]4C[C@@H](O)CC[C@]34C)C1=CC[C@@H]2O (some centres undefined),-11%,21,-27%,-2%,?
OC[C@@H]1CCCN2CCCC[C@@H]12,.,.,4%,.,-7%
O=c1[nH]cc(COCC(F)(F)C(F)(F)C(F)(F)F)c(=O)[nH]1,0%,19,-13%,11%,-14%
C[C@]12CC[C@H]3[C@@H](CCC4=CC(=O)CC[C@@]43C)[C@@H]1CC[C@@H]2OC(=O)CCc1ccccc1,.,.,-13%[92.5 µM],.,?
COCCOC(=O)c1c(C)n(C)c2ccc(OC(=O)N(C)C)cc12,1%,3,-14%,-1%,-25%
NC(CCc1ccccc1)c1csc(NC(=O)Nc2ccccc2Oc2ccccc2)n1 (centres undefined),23µM*,-79*,6.5µM*,?,6.5µM*
CCOc1ccc(N2CC(c3nc4ccccc4n3CCC3CCCCC3)CC2=O)cc1 (centres undefined),.,.,7.3µM*,.,5.2µM*
COc1cc2c(cc1OC)C(C(=O)NCCC(C)C)C1CCCCN1C2=O (centres undefined),14%,-5,-3%,13%,-1%
CC(C)Oc1ccc(CCN)cc1Cl,1%,4,5.2µM*,?,5.8µM*
O=C(NCCSc1c(-c2ccc(F)cc2)[nH]c2ccccc12)c1ccc(S(=O)(=O)N2CCOCC2)cc1,.,.,5.2µM*,.,4.1µM*
O=C1OC2(c3cc(Br)c(O)cc3Oc3c2cc(Br)c(O)[c]3[Hg])c2ccccc21 (centres undefined),.,.,4.5µM*,.,3.6µM*
C[C@@H]1CN([C@H](C)CO)C(=O)CCCn2nncc2CO[C@@H]1CN(C)C(=O)Oc1ccc2ccccc2c1,2%,-10,8%,-2%,8.2µM*
O=[N+]([O-])c1ccc2nc(N3CCNCC3)ccc2c1,?,-53*,?,?,21µM*
Cc1ccc(S(=O)(=O)Nc2ccc3ncccc3c2[N+](=O)[O-])cc1,-3%,-7,-5%,-5%,?
O=C(CC1CCCCC1)N1CCC(c2nc(-c3ccc(S(=O)(=O)N4CCCC4)cc3)no2)CC1,4%,-6,21µM*,2%,8.2µM*
Oc1ccccc1-[n+]1c(-c2ccccc2)cc(-c2ccccc2)c(O)c1-c1ccccc1,-15%,4,?,-5%,?
CC1(C)CC2(CCO1)NCCN1C(=O)CSC12 (centres undefined),2%,1,3%,1%,-13%
Cc1cccc(OCCn2cccc2/C=C2/C(=O)NC(=O)N(Cc3ccco3)C2=O)c1,0%,?,0%,4%,-5%
Cc1ccc(NC(=O)CN2C(=O)CN=C(c3ccccc3)c3cc(Cl)ccc32)cc1,-13%,-66*,?,-12%,?
COc1ccccc1OP(=O)(Nc1cccnc1)Oc1ccccc1OC,?,3,?,?,12µM*
Clc1ccc(-c2csc3ncnc(Sc4nnnn4C4CC4)c23)cc1,.,.,5µM*,.,3.2µM*
Cn1c(O)c(C(=Nc2ccccc2)SCc2ccccc2Cl)c(=O)n(C)c1=O,?,?,5.8µM*,13µM*,8.2µM*
CN1C(=O)CC(=O)N(c2ccccc2)c2cc(Cl)ccc21,.,.,-18%,.,-12%
